Laboratory results taken from PubChem BioAssay (EPA / NIEHS).
Inconclusive results are not listed. Activity calls are given as the source filed them. Rule for the calls: active = hit-call score of the fitted dose curve at least 0.9, where 1 is the maximum; inconclusive = response in the unintended direction; inactive = score below 0.9.

molecular target: human MET Proto-Oncogene, Receptor Tyrosine Kinase (MET), MET (gene 4233) (UniProt P08581); experiment: NVS_ENZ_hMet: NovaScreen (NVS) Enzymatic Assay for human MET Proto-Oncogene, Receptor Tyrosine Kinase (MET) (AID 2283180)
Sequence (P08581 whole entry, looked up): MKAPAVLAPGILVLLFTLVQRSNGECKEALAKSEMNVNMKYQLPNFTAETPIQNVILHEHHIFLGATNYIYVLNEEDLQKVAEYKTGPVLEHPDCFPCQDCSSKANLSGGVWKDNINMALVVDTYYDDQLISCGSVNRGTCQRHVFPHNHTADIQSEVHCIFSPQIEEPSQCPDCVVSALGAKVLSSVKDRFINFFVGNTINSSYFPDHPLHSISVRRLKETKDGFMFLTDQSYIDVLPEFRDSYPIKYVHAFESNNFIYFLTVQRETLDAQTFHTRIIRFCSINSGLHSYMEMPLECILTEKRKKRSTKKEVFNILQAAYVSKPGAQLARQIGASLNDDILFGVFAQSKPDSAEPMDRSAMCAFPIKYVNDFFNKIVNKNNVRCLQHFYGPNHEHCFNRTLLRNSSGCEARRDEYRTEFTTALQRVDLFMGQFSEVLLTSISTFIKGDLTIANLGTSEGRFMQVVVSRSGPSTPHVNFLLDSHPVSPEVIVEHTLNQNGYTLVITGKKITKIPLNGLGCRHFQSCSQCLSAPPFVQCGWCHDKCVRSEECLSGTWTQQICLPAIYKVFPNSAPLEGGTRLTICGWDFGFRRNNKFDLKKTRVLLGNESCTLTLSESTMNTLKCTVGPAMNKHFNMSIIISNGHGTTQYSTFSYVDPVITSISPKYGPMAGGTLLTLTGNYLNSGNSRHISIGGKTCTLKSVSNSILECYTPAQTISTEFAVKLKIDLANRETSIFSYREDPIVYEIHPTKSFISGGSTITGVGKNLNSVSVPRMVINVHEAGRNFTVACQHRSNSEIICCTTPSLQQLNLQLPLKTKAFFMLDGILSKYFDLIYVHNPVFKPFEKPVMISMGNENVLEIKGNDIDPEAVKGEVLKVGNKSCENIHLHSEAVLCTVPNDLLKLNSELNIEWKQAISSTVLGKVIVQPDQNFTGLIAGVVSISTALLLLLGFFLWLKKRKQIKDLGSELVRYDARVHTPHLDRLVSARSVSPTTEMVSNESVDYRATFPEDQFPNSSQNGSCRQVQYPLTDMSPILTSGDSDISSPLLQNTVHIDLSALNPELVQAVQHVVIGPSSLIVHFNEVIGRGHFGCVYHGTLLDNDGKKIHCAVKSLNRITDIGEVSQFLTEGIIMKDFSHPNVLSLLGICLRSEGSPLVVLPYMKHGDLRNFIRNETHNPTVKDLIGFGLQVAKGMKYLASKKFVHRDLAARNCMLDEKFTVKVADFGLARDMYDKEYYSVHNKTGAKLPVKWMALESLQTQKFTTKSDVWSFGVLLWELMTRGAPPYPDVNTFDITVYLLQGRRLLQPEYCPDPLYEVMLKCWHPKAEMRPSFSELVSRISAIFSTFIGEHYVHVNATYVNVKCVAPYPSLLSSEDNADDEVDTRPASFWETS
Method in brief: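 Cell-free MET kinase assay using recombinant protein and fluorescent substrate, with mobility-shift separation; read 1 h after dosing. Primary duplicate at 25 uM; actives in singleton concentration-response to 50 uM maximum. Signal loss versus DMSO.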

SMILES | outcome | AC50
CC(O)CO (configuration not stated) | inactive | –
CCCCc1ccc2c(n1)[C@@H](c1ccc(OC)cc1C[C@H](C)C(=O)O)[C@H](C(=O)O)[C@H]2c1ccc2c(c1)OCO2 | inactive | –
CC(=O)Oc1ccccc1C(=O)O | inactive | –
Nc1ccccc1N | – | 32.2 µM (active)
OCC(CO)n1cnc(-c2ccc(F)cc2)c1-c1ccnc(Oc2ccccc2)n1 | inactive | –

molecular target: human Matrix Metalloproteinase-1 (MMP1), MMP1 (gene 4312) (UniProt P03956); experiment: NVS_ENZ_hMMP1: NovaScreen (NVS) Enzymatic Assay for human Matrix Metalloproteinase-1 (MMP1) (AID 2283181)
Sequence (P03956 whole entry, looked up): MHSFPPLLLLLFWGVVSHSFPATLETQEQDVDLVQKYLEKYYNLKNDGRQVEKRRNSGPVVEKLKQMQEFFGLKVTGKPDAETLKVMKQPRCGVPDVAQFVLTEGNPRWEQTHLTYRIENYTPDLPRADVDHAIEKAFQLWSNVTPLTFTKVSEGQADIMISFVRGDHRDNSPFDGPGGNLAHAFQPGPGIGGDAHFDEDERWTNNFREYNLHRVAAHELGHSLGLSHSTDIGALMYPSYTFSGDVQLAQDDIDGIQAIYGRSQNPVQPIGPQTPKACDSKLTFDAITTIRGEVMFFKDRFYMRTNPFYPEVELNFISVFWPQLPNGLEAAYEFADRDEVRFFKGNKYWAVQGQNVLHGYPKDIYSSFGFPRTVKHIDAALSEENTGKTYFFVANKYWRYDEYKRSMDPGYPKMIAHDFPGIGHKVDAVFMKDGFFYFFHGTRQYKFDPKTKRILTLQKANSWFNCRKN
Method in brief: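 Human MMP1 enzyme activity measured by fluorescence 1 h after dosing, cell-free, with a specific substrate. Screened in duplicate at 25 uM; hits (e.g. 30% inhibition) run in concentration-response up to 50 uM; loss of signal versus DMSO.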

SMILES | outcome | AC50
CC(=O)NC1(c2cccc(F)c2)CCN(CC[C@@]2(c3ccc(Cl)c(Cl)c3)CN(c3ccccc3)C(=O)CO2)CC1 | inactive | –
O=C(O)c1cccnc1 | inactive | –
CCC(C)c1ccccc1O (configuration not stated) | – | 11.9 µM (active)
CC(C)(O)c1coc(S(=O)(=O)NC(=O)Nc2c3c(cc4c2CCC4)CCC3)c1 | inactive | –
CC(=O)Oc1ccccc1C(=O)O | inactive | –
CCCCN1C(=O)[C@@H]([C@H](O)C2CCCCC2)NC(=O)C12CCN(Cc1ccc(Oc3ccc(C(=O)O)cc3)cc1)CC2 | inactive | –
Nc1ccc(C(=O)O)cc1 | inactive | –
Cc1cc(=O)[nH]c(=S)[nH]1 | inactive | –
c1ccc2n[nH]nc2c1 | inactive | –
Clc1cc(Cl)c(Cl)cc1Cl | inactive | –
CC(C)(c1cc(Br)c(O)c(Br)c1)c1cc(Br)c(O)c(Br)c1 | inactive | –
CC(=O)OC1CC(C)OC(C)O1 (configuration not stated) | inactive | –
CCCCOC(=O)CC(CC(=O)OCCCC)(OC(C)=O)C(=O)OCCCC | inactive | –
CCCCC(CC)COC(=O)CC(C(=O)OCC(CC)CCCC)S(=O)(=O)O (configuration not stated) | inactive | –

molecular target: human NIMA (Never In Mitosis Gene A)-Related Kinase 2 (NEK2), NEK2 (gene 4751) (UniProt P51955); experiment: NVS_ENZ_hNEK2: NovaScreen (NVS) Enzymatic Assay for human NIMA (Never In Mitosis Gene A)-Related Kinase 2 (NEK2) (AID 2283188)
Sequence (P51955 whole entry, looked up): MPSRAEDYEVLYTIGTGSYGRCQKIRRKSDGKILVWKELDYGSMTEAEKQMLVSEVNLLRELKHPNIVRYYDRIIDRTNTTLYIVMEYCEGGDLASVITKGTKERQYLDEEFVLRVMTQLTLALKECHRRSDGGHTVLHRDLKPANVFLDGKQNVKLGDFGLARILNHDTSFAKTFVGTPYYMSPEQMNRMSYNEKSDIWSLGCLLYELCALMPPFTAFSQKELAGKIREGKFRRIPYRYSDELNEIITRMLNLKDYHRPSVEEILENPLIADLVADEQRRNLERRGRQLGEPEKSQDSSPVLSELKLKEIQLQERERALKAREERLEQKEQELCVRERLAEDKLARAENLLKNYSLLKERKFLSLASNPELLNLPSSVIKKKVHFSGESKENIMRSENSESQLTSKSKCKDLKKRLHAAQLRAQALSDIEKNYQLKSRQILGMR
Method in brief: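 Cell-free NEK2 enzyme activity after 1 h exposure, read by fluorescence with electrophoretic mobility shift separating substrate and product. Primary screen in duplicate at 25 uM; actives then run as concentration series. Loss of signal versus DMSO scored.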

SMILES | outcome
Cc1ccc2ncccc2c1 | inactive
O=CCCCC=O | inactive
CCCCC=O | inactive
CC(C)(C)c1csc(-c2cc3cc(OCc4ccccc4CC(=O)O)ccc3o2)n1 | inactive
c1ccc(C(O[C@@H]2CCCN(CCc3ccc4c(c3)OCO4)C2)c2ccccc2)cc1 | inactive

molecular target: human p21 Activated Kinase 4 (PAK4), PAK4 (gene 10298) (UniProt O96013); experiment: NVS_ENZ_hPAK4: NovaScreen (NVS) Enzymatic Assay for human p21 Activated Kinase 4 (PAK4) (AID 2283189)
Sequence (O96013 whole entry, looked up): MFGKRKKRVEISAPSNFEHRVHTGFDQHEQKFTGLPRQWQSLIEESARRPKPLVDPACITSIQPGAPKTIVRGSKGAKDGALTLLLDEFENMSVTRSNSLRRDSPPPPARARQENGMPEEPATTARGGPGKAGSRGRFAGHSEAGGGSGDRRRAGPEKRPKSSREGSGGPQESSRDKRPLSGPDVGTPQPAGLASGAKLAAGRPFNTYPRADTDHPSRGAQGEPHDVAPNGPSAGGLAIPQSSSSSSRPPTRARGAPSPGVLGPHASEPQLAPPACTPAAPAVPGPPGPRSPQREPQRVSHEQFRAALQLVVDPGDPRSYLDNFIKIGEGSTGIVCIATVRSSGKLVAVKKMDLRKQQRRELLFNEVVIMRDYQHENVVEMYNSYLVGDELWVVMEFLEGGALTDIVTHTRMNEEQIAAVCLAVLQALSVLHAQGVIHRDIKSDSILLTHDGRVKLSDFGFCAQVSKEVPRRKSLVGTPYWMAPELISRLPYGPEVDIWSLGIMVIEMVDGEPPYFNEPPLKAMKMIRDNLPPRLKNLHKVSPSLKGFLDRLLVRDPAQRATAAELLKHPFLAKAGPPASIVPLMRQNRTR
Method in brief: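 Cell-free recombinant human PAK4 activity assay; fluorescent substrate and product separated by electrophoretic mobility shift, read 1 h after dosing. Initially tested in duplicate at 25 uM, relative to DMSO baseline.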

SMILES | outcome | AC50
CC(C)c1cccc(C(C)C)c1N1C(=O)c2ccc(O)cc2C1=O | inactive | –
O=c1c(O)c(-c2ccc(O)c(O)c2)oc2cc(O)cc(O)c12 | inactive | –
NC(=O)N1C(=O)C(C(=O)c2cc(Cl)cs2)c2cc(F)c(Cl)cc21 (configuration not stated) | inactive | –
C[C@]12C[C@H](O)[C@H]3[C@@H](CCC4=CC(=O)CC[C@@]43C)[C@@H]1CC[C@@H]2C(=O)CO | inactive | –
CCCCCCCC[Si](OCC)(OCC)OCC | inactive | –
Cc1ccc2oc(CN(Cc3ccccc3)C(=O)Nc3c(F)cc(F)cc3F)c(-c3ccc(Cl)cc3)c2c1 | inactive | –
O=C1O[C@H]([C@H](O)CO)C(O)=C1O | inactive | –
CC/C(=C\C(=N/O)C(N)=O)C(C)[N+](=O)[O-] (configuration not stated) | inactive | –
CC[C@H]1OC(=O)[C@H](C)[C@@H](O[C@H]2C[C@@](C)(OC)[C@@H](O)[C@H](C)O2)[C@H](C)[C@@H](O[C@@H]2O[C@H](C)C[C@H](N(C)C)[C@H]2O)[C@](C)(O)C[C@@H](C)C(=O)[C@H](C)[C@@H](O)[C@]1(C)O | inactive | –
O=[Si]=O | inactive | –
CC1(C)CC(N=C=O)CC(C)(CN=C=O)C1 (configuration not stated) | – | 25 µM (active)
Cc1cc(Cc2ccc(N)c(C)c2)ccc1N | inactive | –
O=C(O)[C@H](O)[C@@H](O)C(=O)O | inactive | –
